From PubChem
LASV entry inh: blocks Lassa virus binding to or entry into cells. Lassa virus pseudotype entry inhibition, cell reporter. Potency, µM (series often up to 37.9 µM), for inactives: at the top dose activity change, negative = inhibition, usual class: inhibitors. 300,000 compounds, 1.2% hits; calls by dose curve; tested in HEK293 cells; further: potency means the concentration at half of the fitted maximal effect; nearly all actives have a fitted effect of over 50% in size
HCV inhibitor: inhibitors of hepatitis C virus infection; Huh7.5.1 HCVcc-Cre infection, luciferase reporter, 44 h; Potency, µM (top dose mostly 41.8 µM), inactives show at the highest dose activity change, negative = inhibition, actives largely listed as inhibitors; 340,000 compounds, 3.4% hits; AID 651820; active means well fitted inhibition curve with a large enough effect; inconclusive means small, poorly fitted or top-dose-only effect, or another doubt; inactive means no such curve, though single readings can be large or run the other way; further: potency means the concentration at half of the fitted maximal effect
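Whole-lifecycle infectious HCVcc-Cre system; cells 1,000/well, compound then virus (~0.5 moi) added 4 h after plating, 44 h culture. Luciferase read 15 sec following 15 min substrate incubation, room temp.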
Marburg entry inh: blocks Marburg virus binding to or entry into cells; Marburg virus pseudotyped entry inhibition, cell reporter; Potency, µM (series often up to 37.8 µM), inactives show at the top dose activity change, negative = inhibition, most hits filed as inhibitors; 300,000 compounds, 1.8% hits; AID 540276; calls by dose curve; tested in HEK293 cells; further: potency means the concentration at half of the fitted maximal effect
HCMV inh: blocks human cytomegalovirus replication. 410,000 compounds, 4.5% hits. activity change, negative = inhibition, % at 57.5 µM. HFF cells, HCMV-luciferase reporter, 72 h; hits give low values. AID 1259415; in the data active means activity change below about -60%; inconclusive means no clear call, values can overlap the other calls; inactive means above about -39%
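After 16 h attachment at 37C, HFF cells received test compound and HCMV-luciferase (1 PFU/cell); reporter luminescence read 72 h later, data normalized against buffer-only and known inhibitor Salinomycin.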
FMDV inh: foot and mouth disease virus antiviral activity; 410,000 compounds, 1.2% hits; FMDV antiviral cell-based qHTS; Potency, µM (highest dose often 57.9 µM), inactives show at the top dose activity change, negative = inhibition, hits mostly inhibitors; calls by dose curve; tested in HEK293T cells; further: read-out not given here; potency means the concentration at half of the fitted maximal effect; nearly all actives have a fitted effect of over 45% in size
* marks the source's active call; other numbers are inactive results; ? = inconclusive; · = no result shown; ! = repeats disagree; [ ] = dose if it differs, or a comment. Rows were chosen to be rich in hits. Some 7.9% of all compounds tested hit in one or more screens of this group. On the % scale 0 is the no-effect control and ±100 the full control effect.

SMILES	LASV entry inh	HCV inhibitor	Marburg entry inh	HCMV inh	FMDV inh
COc1ccccc1-c1c(-c2ccc(OCC(=O)NN)cc2O)n[nH]c1C(F)(F)F	-9%	?	?	-32	?
COC(=O)c1ccccc1NC(=O)CSc1nncn1C	12%[46.1 µM]	7%	3%[46.1 µM]	33	-11%
Cc1cc(=O)c(C(=O)N(C)CCc2ccccn2)c2n1-c1ccccc1SC(c1ccsc1)C2 (centres undefined)	·	·	·	·	-7%
CC1(C(=O)Nc2ccccc2)CCN1C(=O)Cc1ccc(-c2ccccc2)cc1 (centres undefined)	·	·	·	-74*	?
CCCN(CC(=O)Nc1ccccc1C)C(=O)COc1c(C)cccc1C	·	0%	·	-8	-6%
CCOc1ccc(OCC)c(NC(=O)c2cnn(-c3ccc(F)cc3)c2C2CCN(C(=O)OC(C)(C)C)CC2)c1	?	·	·	-3	?
Cc1ccc(C(=O)c2cc([N+](=O)[O-])ccc2N2CCOCC2)cc1	?	?	?	-15	-16%
O=S(c1ccc2ccccc2c1)c1cnns1 (centres undefined)	?	?	?	-68*	?
CSc1ccc(S(=O)(=O)NCc2ccc(Cl)cc2Cl)cc1	15%	-10%	0%	5	71%
O=C(Nc1ccccc1)N(Cc1ccccc1)CC(O)C(F)(F)F (centres undefined)	?	5%	?	7	-25%
COc1ccc(CN(C(=O)c2snc(C(N)=O)c2N)C(C(=O)NC2CCCC2)c2ccc(OC)c(OC)c2)cc1 (centres undefined)	-14%[46.1 µM]	-14%	-22%[46.1 µM]	?	18%
CC(C)CNC(=O)Cn1c(=O)c2c(ncn2CC(C)C)n(Cc2ccccc2)c1=O	?	11µM*	-7%[46.1 µM]	-67*	18%
C[n+]1c2n(c3ccccc31)N=C(c1ccc(-c3ccccc3)cc1)CS2	·	7.1µM*	·	-99*	?
CNC(=O)c1ccc(S(=O)(=O)c2ccc(Cl)cc2)c(NC(C)=O)c1	·	-3%	·	-11	-9%
CC1=C(CC/C(C)=N/NC(N)=S)C(C)(C)CCC1	?	25µM*	21µM*	-24	-14%
CCCCn1c(O)c(/C(CC)=N/N2CCCCC2c2cccnc2)c(=O)[nH]c1=S (centres undefined)	?	-28%	?	-63*	0%
COc1ccc(OC)c(N/C=C/C(=O)c2ccccc2)c1	?	-29%	1µM*	-78*	6.3µM*
CCC12CN3CC(C)(CN(C1)C3c1c[nH]c3ccc(OC)cc13)C2=O (centres undefined)	?	·	-12%[46.1 µM]	-5	-8%
CCN(c1ccc(OC)cc1)c1ncnc2nc[nH]c12	·	-5%	·	-88*	0%
Cc1ccc(C(CCNC(C)c2cccs2)c2ccco2)cc1 (centres undefined)	?	-7%	?	-61*	46%
COC(=O)C1=C[C@@]2(c3ccc(F)cc3[C@@H](OC)[C@@H]2C)[C@@H]2C=C[C@H]1C2	·	·	2%[14.2 µM]	·	·
CCN(Cc1nc(-c2ccc(OC)cc2)oc1C)S(=O)(=O)c1ccc(Cl)cc1	?	·	·	-22	?
CCc1ccc(NC(=O)c2cc(C(C)=O)n3ccccc23)cc1	2%[46.1 µM]	·	·	53	24%
Cc1cccc(-n2ncc3c2CCCC3NC(=O)CCN2Cc3ccccc3C2=O)c1C (centres undefined)	0%	-18%	?	-25	-7%
CC(C)N1CCC1(C)C(=O)Nc1cc(-c2ccccc2)nn1C (centres undefined)	·	·	·	-6	-11%
SMILES	LASV entry inh	HCV inhibitor	Marburg entry inh	HCMV inh	FMDV inh
CC1CCCN(c2cccc3c2S(=O)(=O)N([C@H](C)c2ccccc2)C[C@@H](COCc2ccccc2)O3)C1 (some centres undefined)	·	·	·	-82*	·
CC(=O)Nc1cccc(/C(C)=N/Nc2ccc(S(=O)(=O)Nc3ccccc3C(=O)O)cc2[N+](=O)[O-])c1	15%	-5%	1%	14	1%
CCOC(=O)c1sc(NC(=O)CSc2n[nH]c(CC(C)C)n2)nc1C	?	?	-2%	-62*	-6%
CC(=O)OC1CC2C(C)(C)C(=O)CC[C@]2(C)C2CC[C@@]3(C)C(c4ccoc4)OC(=O)C4OC43[C@]12C (some centres undefined)	·	·	·	·	-10%
Cc1ccc(CN2C[C@H](Sc3ccccn3)C[C@H]2C(=O)Nc2ccc3sc(C)nc3c2)s1	·	·	·	·	5%
CC(C)c1nn2c(=O)cc(COC(=O)c3ccc(NC(=O)C4CCCCC4)cc3)nc2s1	?	·	·	-40	-19%
c1ccc2c(c1)oc1c(Nc3ccc4c(c3)OCO4)ncnc12	?	-11%	?	35	33%
O=C(Nc1ccc(F)cc1)N1CCN(c2ccc3nnc(-c4ccc(F)cc4)n3n2)CC1	·	?	1%[46.1 µM]	-69*!	?
CCOC(CNc1ncnc2sc(-c3ccccc3)cc12)OCC	·	?	·	-72*	-22%
CCOC(=O)c1cc(NC(=O)c2ccccc2)c(=O)n2c1oc1ccccc12	·	7%	·	-71*	-11%
COc1ccc(C(=O)NCc2nc(-c3cccc(C)c3)no2)cc1OC	10%[46.1 µM]	·	?	-23	-7%
CCOc1cccc(-c2c(C(=O)N/N=C(\C)c3ccccn3)nnn2-c2nonc2N)c1	·	11µM*	·	-69*	-9%
C=CCc1ccccc1OCC(O)CN1CCN(c2ccccc2OC)CC1 (centres undefined)	?	?	?	-64*!	?
COc1ccc([N+](=O)[O-])cc1NC(=S)NC(NC(=O)Cc1ccc(OC)c(OC)c1)C(Cl)(Cl)Cl (centres undefined)	?	7.9µM*	?	14	-15%
COc1ccc(-n2c(C)cc(/C=N/Nc3nc(N4CCOCC4)nc(N4CCOCC4)n3)c2C)cc1	?	-29%	7.3µM*	-33	?
Nc1nonc1-n1nnc(C(=O)N/N=C/c2ccccc2)c1CN1CCc2ccccc21	25%[46.1 µM]	7%	-5%[46.1 µM]	-3	8%
COc1ccc(OC)c(/C=C/c2c([N+](=O)[O-])c(=O)n(C)c(=O)n2C)c1	·	-7%	-29%[46.1 µM]	-5	-23%
CCOc1ccccc1CNC(=O)c1ccc2nc(N3CCC(C)CC3)sc2c1	·	·	?	25	?
Cc1ncc2c(c1CNC(=O)c1ccc3c(c1)OCO3)CCN(C(=O)c1cc3ccccc3o1)C2	·	·	·	·	-8%
C=CCn1c(SCc2c(C)noc2C)nc2sc3c(c2c1=O)CCCC3	?	?	21µM*	-12	-1%
CC1(C(=O)NCc2cccc(Cl)c2)Cc2c(-c3ccc4c(c3)OCO4)ccnc2O1 (centres undefined)	·	·	·	-30	-24%
Cc1ccc(NC(=O)CSc2nc3ccccc3c(=O)n2CCCC(=O)N2CCCC2)cc1	?	?	8.2µM*	-29	-16%
c1cn(-c2cc(-c3ccc4c(c3)OCO4)ncn2)cn1	·	·	·	·	2%
COc1cc2c(cc1OC)[C@@H]1N(C)c3ccccc3[C@@]13CCN(S(=O)(=O)C(F)(F)F)C3=C2	·	·	·	13	·
